Data published in PubChem BioAssay AID1159580 (chemical genetic matrix, 2015).
Screen size: about 5,500 compounds; about 2,000 (36%) were called active. Inconclusive results (about 18%) are left out. Rule as the data show it: active = normalized growth mostly below about 0.91 (no sharp cut-off); inconclusive = no clear call, values can overlap the other calls; inactive = mostly above about 0.92. The list shows a part of the results.

Test: chemical genetic growth profiling, strain panel (AID 1159580);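 also: tested at 20 µM; growth read once vehicle control cultures reached saturation at 30 °C; 1 = growth at the plate median or of vehicle wells; lower values mean less growth of the strain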
Details: growth OD

Measured: normalized growth

Nc1ccc(S(=O)(=O)Nc2nccs2)cc1
inactive: S. cerevisiae deletion strains, locus YJR075W, strain HOC1, hits give low values 1.01 | S. cerevisiae deletion strains, locus YKL009W, strain mrt4, hits give low values 0.999 | S. cerevisiae deletion strains, locus YKL068W, hits give low values 0.99 | S. cerevisiae deletion strains, locus YKL085W, strain MDH1 (second series), hits give low values 0.99 | S. cerevisiae deletion strains, locus YKL085W, strain MDH1, hits give low values 0.99 | S. cerevisiae deletion strains, locus YKL160W, strain elf1, hits give low values 1.02 | S. cerevisiae deletion strains, locus YKL190W, strain CNB1, hits give low values 1.01 | S. cerevisiae deletion strains, locus YKR001C, strain vps1, hits give low values 1.02 | S. cerevisiae deletion strains, locus YKR026C, strain gcn3, hits give low values 1.01 | S. cerevisiae deletion strains, locus YKR091W, strain srl3, hits give low values 1.01 | S. cerevisiae deletion strains, locus YLL001W, strain dnm1, hits give low values 1.02 | S. cerevisiae deletion strains, locus YLL026W, hits give low values 1.02 | S. cerevisiae deletion strains, locus YLL041C, strain sdh2, hits give low values 1.01 | S. cerevisiae deletion strains, locus YLR027C, strain aat2, hits give low values 1.02 | S. cerevisiae deletion strains, locus YLR039C, strain RIC1, hits give low values 1.04 | S. cerevisiae deletion strains, locus YLR058C, strain SHM2, hits give low values 1.01 | S. cerevisiae deletion strains, locus YLR102C, strain apc9, hits give low values 0.995 | S. cerevisiae deletion strains, locus YLR113W, strain HOG1, hits give low values 1.02 | S. cerevisiae deletion strains, locus YLR221C, strain rsa3, hits give low values 1 | S. cerevisiae deletion strains, locus YLR258W, strain gsy2, hits give low values 1.01 | S. cerevisiae deletion strains, locus YLR262C, strain YPT6 (second series), hits give low values 1.03 | S. cerevisiae deletion strains, locus YLR262C, strain YPT6, hits give low values 1.05 | S. cerevisiae deletion strains, locus YLR268W, strain sec22, hits give low values 0.948 | S. cerevisiae deletion strains, locus YLR320W, strain mms22, hits give low values 0.992 | S. cerevisiae deletion strains, locus YLR330W, strain CHS5, hits give low values 1.01 | S. cerevisiae deletion strains, locus YLR342W, strain FKS1 (second series), hits give low values 1.03 | S. cerevisiae deletion strains, locus YLR342W, strain FKS1, hits give low values 1.01 | S. cerevisiae deletion strains, locus YLR357W, strain rsc2, hits give low values 1.02 | S. cerevisiae deletion strains, locus YLR370C, strain arc18, hits give low values 1.02 | S. cerevisiae deletion strains, locus YLR371W, strain rom2, hits give low values 0.996 | S. cerevisiae deletion strains, locus YLR384C, strain iki3, hits give low values 1.02 | S. cerevisiae deletion strains, locus YLR418C, strain cdc73, hits give low values 0.997 | S. cerevisiae deletion strains, locus YML016C, strain PPZ1, hits give low values 1.01 | S. cerevisiae deletion strains, locus YML032C, strain rad52, hits give low values 0.98 | S. cerevisiae deletion strains, locus YML120C, strain ndi1, hits give low values 1.02 | S. cerevisiae deletion strains, locus YML124C, strain tub3, hits give low values 0.997 | S. cerevisiae deletion strains, locus YMR058W, strain fet3, hits give low values 1.02 | S. cerevisiae deletion strains, locus YMR078C, strain ctf18, hits give low values 0.994 | S. cerevisiae deletion strains, locus YMR125W, strain sto1, hits give low values 1 | S. cerevisiae deletion strains, locus YMR129W, hits give low values 1.01 | S. cerevisiae deletion strains, locus YMR205C, strain PFK2, hits give low values 1 | S. cerevisiae deletion strains, locus YMR223W, strain ubp8, hits give low values 1.01 | S. cerevisiae deletion strains, locus YMR231W, strain pep5, hits give low values 1.01 | S. cerevisiae deletion strains, locus YMR263W, strain SAP30, hits give low values 1.01 | S. cerevisiae deletion strains, locus YMR307W, strain GAS1, hits give low values 0.995 | S. cerevisiae deletion strains, locus YNL067W, strain RPL9B, hits give low values 1.02 | S. cerevisiae deletion strains, locus YNL071W, strain lat1, hits give low values 1.01 | S. cerevisiae deletion strains, locus YNL128W, strain TEP1, hits give low values 1.01 | S. cerevisiae deletion strains, locus YNL153C, strain GIM3, hits give low values 1 | S. cerevisiae deletion strains, locus YNL183C, strain NPR1, hits give low values 0.948 | S. cerevisiae deletion strains, locus YNL209W, strain ssb2, hits give low values 1.02 | S. cerevisiae deletion strains, locus YNL233W, strain BNI4, hits give low values 0.99 | S. cerevisiae deletion strains, locus YNL248C, strain rpa49, hits give low values 0.998 | S. cerevisiae deletion strains, locus YNL250W, strain rad50, hits give low values 0.989 | S. cerevisiae deletion strains, locus YNL271C, strain bni1, hits give low values 0.992 | S. cerevisiae deletion strains, locus YNL298W, strain CLA4, hits give low values 1 | S. cerevisiae deletion strains, locus YNL307C, strain MCK1, hits give low values 0.995 | S. cerevisiae deletion strains, locus YNL322C, strain KRE1 (second series), hits give low values 1.02 | S. cerevisiae deletion strains, locus YNL322C, strain KRE1, hits give low values 1.01 | S. cerevisiae deletion strains, locus YNR049C, strain mso1, hits give low values 1.01 | S. cerevisiae deletion strains, locus YNR052C, strain pop2, hits give low values 1 | S. cerevisiae deletion strains, locus YOL006C, strain TOP1, hits give low values 1.01 | S. cerevisiae deletion strains, locus YOL012C, strain htz1 1.03 | S. cerevisiae deletion strains, locus YOL147C, strain pex11, hits give low values 0.992 | S. cerevisiae deletion strains, locus YOR001W, strain rrp6, hits give low values 1.03 | S. cerevisiae deletion strains, locus YOR061W, strain CKA2, hits give low values 1.01 | S. cerevisiae deletion strains, locus YOR069W, strain VPS5, hits give low values 1.01 | S. cerevisiae deletion strains, locus YOR070C, strain gyp1, hits give low values 1 | S. cerevisiae deletion strains, locus YOR080W, strain dia2, hits give low values 1.01 | S. cerevisiae deletion strains, locus YOR083W, strain WHI5, hits give low values 0.98 | S. cerevisiae deletion strains, locus YOR106W, strain vam3, hits give low values 1.04 | S. cerevisiae deletion strains, locus YOR136W, strain idh2, hits give low values 0.993 | S. cerevisiae deletion strains, locus YOR144C, strain elg1, hits give low values 1 | S. cerevisiae deletion strains, locus YOR184W, strain ser1, hits give low values 1 | S. cerevisiae deletion strains, locus YOR231W, strain MKK1, hits give low values 1.05 | S. cerevisiae deletion strains, locus YOR265W, strain rbl2, hits give low values 1.02 | S. cerevisiae deletion strains, locus YOR270C, strain vph1, hits give low values 1.03 | S. cerevisiae deletion strains, locus YOR290C, strain snf2, hits give low values 0.997 | S. cerevisiae deletion strains, locus YOR316C, strain cot1, hits give low values 0.999 | S. cerevisiae deletion strains, locus YPL051W, strain arl3, hits give low values 1.02 | S. cerevisiae deletion strains, locus YPL055C, strain LGE1, hits give low values 1.02 | S. cerevisiae deletion strains, locus YPL078C, strain atp4, hits give low values 1.02 | S. cerevisiae deletion strains, locus YPL106C, strain sse1, hits give low values 1.03 | S. cerevisiae deletion strains, locus YPL240C, strain hsp82, hits give low values 1.03 | S. cerevisiae deletion strains, locus YPL241C, strain CIN2, hits give low values 1.01 | S. cerevisiae deletion strains, locus YPL256C, strain CLN2, hits give low values 1.02 | S. cerevisiae deletion strains, locus YPR119W, strain clb2, hits give low values 0.992 | S. cerevisiae deletion strains, locus YPR141C, strain kar3, hits give low values 0.996 | S. cerevisiae deletion strains, locus YPR163C, strain tif3, hits give low values 1 | S. cerevisiae deletion strains, locus YPR167C, strain met16, hits give low values 1 | S. cerevisiae deletion strains, strain wtn01, hits give low values 0.997 | S. cerevisiae strains, strain wild type, hits give low values 0.997
